# PubChem BioAssay (NCATS)
# Inconclusive results are not listed. A call without a number means that no potency is given here. Active and inactive are the calls of the source. The call rests on the fitted dose curve; in most records, active means well fitted inhibition curve with a large enough effect; inconclusive means small, poorly fitted or top-dose-only effect; inactive means no such curve, though single readings can be large or run the other way.
# Molecular target: Nuclear receptor ROR-gamma (Homo sapiens) (UniProt P51449)
# Assay: qHTS assay for small molecule antagonists of the retinoid-related orphan receptor gamma (ROR-gamma) signaling pathway (AID 651802); further: nearly all actives have a fitted effect of over 60% in size
# Conditions: ROR-gamma antagonist cell reporter assay; series mostly up to 92.2 µM
# Description: National Center for Advancing Translational Sciences [NCATS]
# NIH Chemical Genomics Center [NCGC]
# National Institutes of Environmental Health Sciences [NIEHS]
# National Toxicology Program [NTP]
# Nuclear steroid hormone receptors are involved in many biological processes including inflammatory responses, cell proliferation, and apoptosis. Environmental factors or compounds disrupting these nuclear receptor pathways and gene expression may promote susceptibility to immunotoxicants and autoimmune diseases. One important group of these expression factors are the retinoid-related orphan receptors. To assess compounds that may interfere with the retinoid-related orphan receptor gamma (ROR-gamma) transcription factor, a cell-based luciferase assay was used.
# The CHO cell-based assay utilizes a TET-inducible ROR expression factor and ROR response element-LUC reporter gene. Reporter activity was induced using doxycycline and measured after 16hr incubation. Luminescence was read using Viewlux (PerkinElmer), where a decrease in reporter activity would show a decrease in luminescence.
# 1,000 cells in 4 uL/well were dispensed into white wall/solid bottom 1536-well plates using a Multidrop Combi (Thermo Scientific) dispenser. Following transfer of 23 nL compound or DMSO vehicle by a pin tool, the plates were treated with 1 ul doxycycline to induce reporter gene activity. After 16hr incubation at 37C and 5% CO2, 5uL one-glo (promega) was added to each plate and following 30 min incubation at room temperature, luminescence was quantified on a ViewLux (PerkinElmer) plate reader.
# Potency means the concentration at half of the fitted maximal effect.
# Sequence of Nuclear receptor ROR-gamma (Homo sapiens) (P51449 whole entry, looked up): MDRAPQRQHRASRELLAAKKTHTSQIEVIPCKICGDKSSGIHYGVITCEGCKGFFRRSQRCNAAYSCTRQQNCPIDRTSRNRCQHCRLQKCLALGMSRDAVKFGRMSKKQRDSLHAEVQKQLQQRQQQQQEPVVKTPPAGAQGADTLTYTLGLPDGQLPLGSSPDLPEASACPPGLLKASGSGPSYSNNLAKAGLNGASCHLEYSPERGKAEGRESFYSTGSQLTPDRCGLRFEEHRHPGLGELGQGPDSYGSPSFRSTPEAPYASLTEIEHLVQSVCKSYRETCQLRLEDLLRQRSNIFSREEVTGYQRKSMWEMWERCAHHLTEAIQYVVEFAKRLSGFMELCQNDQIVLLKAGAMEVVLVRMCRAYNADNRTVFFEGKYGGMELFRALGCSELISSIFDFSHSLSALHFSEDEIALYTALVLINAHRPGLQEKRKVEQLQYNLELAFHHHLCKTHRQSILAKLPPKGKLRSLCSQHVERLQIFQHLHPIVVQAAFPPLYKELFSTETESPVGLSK
row,Structure (SMILES),Potency
1,CC(=O)OC/C=C(C)/C=C/C=C(C)/C=C/C1=C(C)CCCC1(C)C,inactive
2,c1ccc2occc2c1,inactive
3,Oc1ccccc1,inactive
4,COc1cc(C=O)ccc1O,inactive
5,CCCCC(CC)COC(=O)c1ccccc1C(=O)O (stereo unspecified),inactive
6,O=C(NO)c1ccccc1,inactive
7,C1=CC2C3C=CC(C3)C2C1 (stereo unspecified),inactive
8,CCCC(=O)c1cc(O)c(O)cc1O,inactive
9,CC(C)C(C)(C)C(C)(C)C(C)(C)S,inactive
10,O=C(Oc1ccccc1)c1ccccc1O,inactive
11,CC(C)(C)c1ccc(O)c(O)c1,59.6 µM (active)
